{
  "source": "PubChem BioAssay (NCATS)",
  "key": {"[1]": {"molecular_target": "Voltage-gated inwardly rectifying potassium channel KCNH2 (Homo sapiens) (UniProt Q12809)", "sequence (Q12809 whole entry, looked up)": "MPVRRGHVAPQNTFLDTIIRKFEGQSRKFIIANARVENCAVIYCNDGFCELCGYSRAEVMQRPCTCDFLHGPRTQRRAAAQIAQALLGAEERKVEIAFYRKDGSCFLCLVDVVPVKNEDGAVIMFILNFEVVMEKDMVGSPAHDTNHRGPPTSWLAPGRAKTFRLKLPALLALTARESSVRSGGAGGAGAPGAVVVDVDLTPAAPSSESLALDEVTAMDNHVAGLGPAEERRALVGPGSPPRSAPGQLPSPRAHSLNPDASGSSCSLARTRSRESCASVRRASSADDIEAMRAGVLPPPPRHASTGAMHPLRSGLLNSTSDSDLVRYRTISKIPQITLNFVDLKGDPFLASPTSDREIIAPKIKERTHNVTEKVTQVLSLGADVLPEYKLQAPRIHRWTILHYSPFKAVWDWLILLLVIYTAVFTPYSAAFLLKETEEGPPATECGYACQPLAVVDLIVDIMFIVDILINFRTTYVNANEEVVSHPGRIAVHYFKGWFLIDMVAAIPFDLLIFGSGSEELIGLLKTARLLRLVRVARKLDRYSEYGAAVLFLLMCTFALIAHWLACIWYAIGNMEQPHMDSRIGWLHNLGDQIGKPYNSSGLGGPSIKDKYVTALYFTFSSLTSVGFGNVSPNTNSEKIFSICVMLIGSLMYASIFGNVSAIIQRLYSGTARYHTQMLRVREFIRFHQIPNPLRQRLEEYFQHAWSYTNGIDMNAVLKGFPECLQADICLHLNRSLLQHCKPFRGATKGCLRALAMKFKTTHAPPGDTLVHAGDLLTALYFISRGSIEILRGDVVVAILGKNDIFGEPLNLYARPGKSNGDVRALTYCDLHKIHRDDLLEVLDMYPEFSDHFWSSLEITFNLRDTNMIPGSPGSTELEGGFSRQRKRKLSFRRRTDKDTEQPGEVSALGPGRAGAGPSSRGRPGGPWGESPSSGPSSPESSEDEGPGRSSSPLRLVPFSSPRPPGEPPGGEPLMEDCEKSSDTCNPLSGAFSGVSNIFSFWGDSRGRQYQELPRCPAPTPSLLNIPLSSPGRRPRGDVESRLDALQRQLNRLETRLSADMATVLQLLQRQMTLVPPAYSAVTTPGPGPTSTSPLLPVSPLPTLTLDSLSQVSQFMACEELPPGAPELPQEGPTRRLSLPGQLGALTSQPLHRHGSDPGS", "test": "qHTS Assay for Small Molecule Inhibitors of the Human hERG Channel Activity (AID 588834);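 note: top concentration of the series differs between compounds; lower thallium flux fluorescence means stronger hERG block; nearly all actives have a fitted effect of over 50% in size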", "outline": "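Concentration-response qHTS measuring drop in thallium-sensitive dye signal. U2OS cells carrying BacMam hERG; compound exposure ~10 min, then stimulation buffer and 2 min read at 1 sec intervals.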"}, "[2]": {"molecular_target": "Glutaminase kidney isoform, mitochondrial (Homo sapiens) (UniProt O94925)", "sequence (O94925 whole entry, looked up, canonical isoform)": "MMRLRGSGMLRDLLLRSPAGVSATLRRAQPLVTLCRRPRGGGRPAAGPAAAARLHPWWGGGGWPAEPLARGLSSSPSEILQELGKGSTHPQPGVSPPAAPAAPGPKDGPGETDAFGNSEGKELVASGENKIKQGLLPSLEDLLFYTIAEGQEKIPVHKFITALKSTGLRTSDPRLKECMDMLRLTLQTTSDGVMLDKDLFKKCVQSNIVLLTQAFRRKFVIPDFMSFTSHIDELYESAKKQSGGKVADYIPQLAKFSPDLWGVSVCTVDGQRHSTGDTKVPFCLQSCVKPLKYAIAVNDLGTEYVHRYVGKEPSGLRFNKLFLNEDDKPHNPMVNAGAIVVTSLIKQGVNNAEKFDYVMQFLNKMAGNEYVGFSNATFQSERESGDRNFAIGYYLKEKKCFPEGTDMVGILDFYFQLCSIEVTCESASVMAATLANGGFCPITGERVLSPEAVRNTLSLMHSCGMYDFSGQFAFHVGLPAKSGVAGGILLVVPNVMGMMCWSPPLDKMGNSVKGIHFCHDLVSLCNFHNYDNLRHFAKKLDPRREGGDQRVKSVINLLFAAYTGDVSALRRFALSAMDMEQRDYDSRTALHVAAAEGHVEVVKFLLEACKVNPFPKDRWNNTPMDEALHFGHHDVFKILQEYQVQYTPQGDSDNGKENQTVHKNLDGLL", "test": "qHTS for Inhibitors of Glutaminase (GLS): LOPAC Validation (AID 624146);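 note: glutamate product detected by oxidase and peroxidase coupled Amplex red fluorescence gain; series mostly up to about 46 µM; nearly all actives have a fitted effect of over 60% in size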", "outline": "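Compounds were pin-transferred onto hKGA, after which L-glutamine (1 mM solution) and a detection mix of glutamate oxidase, HRP and Amplex Red were added. Initial and 30 min RT fluorescence reads were collected.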"}, "[3]": {"test": "qHTS of Trypanosoma Brucei Inhibitors: LOPAC Validation (AID 624147)", "outline": "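ADP (130 uM final) triggers the TbPYK reaction after compound addition; incubation is 45 min at room temperature. Kinase-Glo Plus is then added and luminescence imaged. Normalized data are fitted to concentration-effect curves.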"}, "[4]": {"molecular_target": "Glucagon-like peptide 1 receptor (Homo sapiens) (UniProt P43220)", "sequence (P43220 whole entry, looked up)": "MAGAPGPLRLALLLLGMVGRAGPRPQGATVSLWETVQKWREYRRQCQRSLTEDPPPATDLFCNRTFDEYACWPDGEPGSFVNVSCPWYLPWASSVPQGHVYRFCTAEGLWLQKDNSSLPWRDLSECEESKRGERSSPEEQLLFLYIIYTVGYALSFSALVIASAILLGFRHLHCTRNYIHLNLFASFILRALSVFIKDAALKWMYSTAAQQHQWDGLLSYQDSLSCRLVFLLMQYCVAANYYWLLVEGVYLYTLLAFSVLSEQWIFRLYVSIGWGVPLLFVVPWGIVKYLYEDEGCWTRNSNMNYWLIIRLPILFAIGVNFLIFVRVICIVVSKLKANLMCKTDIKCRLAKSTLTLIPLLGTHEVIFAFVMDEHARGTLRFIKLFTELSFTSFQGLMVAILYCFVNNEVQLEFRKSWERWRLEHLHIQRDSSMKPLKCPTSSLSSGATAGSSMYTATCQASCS", "test": "qHTS of GLP-1 Receptor Agonists: LOPAC Validation (AID 624148);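 note: higher luminescence signal means agonism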", "outline": "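HEK293 cells stably co-expressing a cAMP-responsive luciferase reporter and a hypersensitive GLP-1R were plated 12 h at 37 °C and exposed to compounds for 4-6 hr at 37 °C, 5% CO2. Luminescence was read 12 min after adding detection reagent.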"}, "[5]": {"test": "HTS Assay for Allosteric Antagonists of the Human D2 Dopamine Receptor: Hit Validation in HTRF (AID 624455);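 note: stable D1 dopamine receptor cell line scored for blocking the D1 response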", "outline": "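Hits were examined in an HTRF assay using cells stably expressing the D1 dopamine receptor, scoring inhibition of the D1-mediated response. The preceding primary screen tracked calcium flux after an EC80 dopamine addition in force-coupled, inducible Hek293 Trex D2 cells.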"}, "[6]": {"molecular_target": "Luciferin 4-monooxygenase (Photinus pyralis) (UniProt P08659)", "sequence (P08659 whole entry, looked up)": "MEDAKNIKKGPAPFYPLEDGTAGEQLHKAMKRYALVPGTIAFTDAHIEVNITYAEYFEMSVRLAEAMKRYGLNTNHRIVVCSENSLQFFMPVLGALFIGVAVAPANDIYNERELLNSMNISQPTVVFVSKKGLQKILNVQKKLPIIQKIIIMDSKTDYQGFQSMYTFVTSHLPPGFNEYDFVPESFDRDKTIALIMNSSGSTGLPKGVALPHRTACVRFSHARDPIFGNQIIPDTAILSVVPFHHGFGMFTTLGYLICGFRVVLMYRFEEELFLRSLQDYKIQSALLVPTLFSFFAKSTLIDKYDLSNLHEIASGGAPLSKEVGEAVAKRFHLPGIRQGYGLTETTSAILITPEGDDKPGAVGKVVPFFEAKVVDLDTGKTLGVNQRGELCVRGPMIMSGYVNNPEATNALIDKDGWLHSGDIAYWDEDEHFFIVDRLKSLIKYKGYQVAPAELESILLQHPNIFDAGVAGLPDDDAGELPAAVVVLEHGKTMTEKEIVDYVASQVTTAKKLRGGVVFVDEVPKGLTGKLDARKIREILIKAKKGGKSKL", "test": "Biochemical firefly luciferase enzyme assay for NPC (AID 624030); note: series mostly up to about 59 µM; nearly all actives have a fitted effect of over 70% in size", "outline": "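Counter-screen for direct inhibition of the luciferase enzyme by approved-drug library compounds, run at 10 nM enzyme in 50 mM Tris acetate (final). Luminescence was read within 5 min of enzyme-buffer addition and normalized to PTC124 versus DMSO (0%).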"}, "[7]": {"test": "S16 Schwann cell viability assay (CellTiter-Glo assay) (AID 624031); note: nearly all actives have a fitted effect of over 70% in size; note: potency is the fitted concentration of half-maximal effect", "outline": "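Rat S16 Schwann cells without reporter constructs received compound or DMSO for 24 h at 37 °C under 5% CO2. Cellular ATP was then quantified by CellTiter-Glo luminescence, with vehicle wells defined as 0% activity and cell-free wells as reference.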"}, "[8]": {"test": "S16 Schwann cell PMP22 intronic element firefly luciferase assay (AID 624032); note: nearly all actives have a fitted effect of over 30% in size; note: potency is the fitted concentration of half-maximal effect", "outline": "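Rat S16 Schwann cells stably carrying a PMP22 intronic element-driven Fluc reporter were seeded overnight, then exposed to compounds for 24 h at 37 °C. Luminescence was normalized to PTC124 (positive control) and DMSO (0% activity).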"}, "[9]": {"test": "qHTS of Nrf2 Activators: LOPAC Validation (AID 624149)", "outline": "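AREc32 cells carrying an ARE-driven firefly luciferase were grown overnight in OPTI-MEM with 5% FBS, then exposed to compounds for 24 hr at 37 deg C. Luciferase signal was read after 30 min with Steady-Glo at RT.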"}, "[10]": {"test": "Cytotoxicity counterscreen for NFkB agonists and antagonists (AID 624476);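 note: cells exposed to compound for 48 hours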"}, "[11]": {"test": "qHTS Assay for Identification of Small Molecule Agonists for NFkB Signaling Pathway. (AID 624478)", "outline": "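NFkB-bla ME-180 cells (beta-lactamase reporter under NFkB response element) were plated overnight, treated with compound plus TNF alpha at 10 pM final (its EC50) for 5 hrs at 37 C, then loaded with LiveBLAzer substrate for 2 hrs.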"}, "[12]": {"test": "qHTS Assay for Identification of Small Molecule Antagonists for NFkB Signaling Pathway. (AID 624479; calls by dose curve;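 note: pathway stimulated with TNF alpha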)"}, "[13]": {"test": "qHTS assay for small molecule activators of the p53 signaling pathway (AID 651743; active = well fitted activation curve with a large enough effect in the signal ratio, not every such curve was filed as active; the % refers to the signal ratio; note: series mostly up to about 92 µM)", "details": "HCT-116 p53RE-bla, beta-lactamase FRET ratio, 16 h; activation: active compounds read high", "outline": "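p53RE-bla HCT-116 cells with a stably integrated beta-lactamase reporter under p53 response elements were plated, rested 5 hours at 37 C/5% CO2, then exposed to compounds in DMSO for 16 hours at 37 C. LiveBLAzer B/G FRET substrate was read after 2 hours at room temperature.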"}},
  "note": "Values without a mark were called inactive. Results filed as inconclusive are left out. A call without a number means that no potency is given here. Calls of active or inactive are those of the source. Unless noted, calls come from the whole dose curve; as a rule, active = well fitted curve in the direction sought with a large enough effect; inconclusive = small, poorly fitted or top-dose-only effect, or another doubt; inactive = no such curve, though single readings can be large; an effect the other way counts as inactive or inconclusive.",
  "data": [
    {"smiles": "CC(C(=O)O)c1cccc(C(=O)c2ccccc2)c1", "note": "(stereo unspecified)", "values": [
      {"measurement": "Potency", "setting": "[1]", "result": "inactive"},
      {"measurement": "Potency", "setting": "[2]", "result": "inactive"},
      {"measurement": "Potency", "setting": "[3]", "result": "inactive"},
      {"measurement": "Potency", "setting": "[4]", "result": "inactive"},
      {"measurement": "Potency", "setting": "[5]", "result": "inactive"}
    ]},
    {"smiles": "CCCCc1oc2ccccc2c1C(=O)c1cc(I)c(OCCN(CC)CC)c(I)c1", "values": [
      {"measurement": "Potency", "setting": "[6]", "result": "inactive"},
      {"measurement": "Potency", "setting": "[7]", "result": "32.2 µM (active)"},
      {"measurement": "Potency", "setting": "[8]", "result": "28.7 µM (active)"},
      {"measurement": "Potency", "setting": "[2]", "result": "inactive"},
      {"measurement": "Potency", "setting": "[3]", "result": "inactive"},
      {"measurement": "Potency", "setting": "[4]", "result": "inactive"},
      {"measurement": "outcome", "setting": "[9]", "result": "inactive"},
      {"measurement": "Potency", "setting": "[5]", "result": "inactive"}
    ]},
    {"smiles": "CN(CCOc1ccc(NS(C)(=O)=O)cc1)CCc1ccc(NS(C)(=O)=O)cc1", "values": [
      {"measurement": "Potency", "setting": "[6]", "result": "inactive"},
      {"measurement": "Potency", "setting": "[7]", "result": "inactive"},
      {"measurement": "Potency", "setting": "[8]", "result": "inactive"}
    ]},
    {"smiles": "COc1ccc(CCN(C)CCCC(C#N)(c2ccc(OC)c(OC)c2)C(C)C)cc1OC", "note": "(stereo unspecified)", "values": [
      {"measurement": "Potency", "setting": "[6]", "result": "inactive"},
      {"measurement": "Potency", "setting": "[7]", "result": "inactive"},
      {"measurement": "Potency", "setting": "[8]", "result": "inactive"},
      {"measurement": "Potency", "setting": "[2]", "result": "inactive"},
      {"measurement": "outcome", "setting": "[9]", "result": "inactive"},
      {"measurement": "Potency", "setting": "[5]", "result": "inactive"},
      {"measurement": "Potency", "setting": "[10]", "result": "inactive"},
      {"measurement": "outcome", "setting": "[11]", "result": "inactive"},
      {"measurement": "Potency", "setting": "[12]", "result": "inactive"},
      {"measurement": "activation", "setting": "[13]", "result": -2.6, "unit": "%"}
    ]},
    {"smiles": "CN(C)C(=O)C(CCN1CCC(O)(c2ccc(Cl)cc2)CC1)(c1ccccc1)c1ccccc1", "values": [
      {"measurement": "Potency", "setting": "[6]", "result": "inactive"},
      {"measurement": "Potency", "setting": "[2]", "result": "inactive"},
      {"measurement": "Potency", "setting": "[3]", "result": "inactive"},
      {"measurement": "Potency", "setting": "[4]", "result": "inactive"},
      {"measurement": "Potency", "setting": "[5]", "result": "inactive"}
    ]}
  ]
}
